Screening results deposited in PubChem by National Center for Advancing Translational Sciences (NCATS).
AmpC inh no detg = qHTS Inhibitors of AmpC Beta-Lactamase (assay without detergent); AID 485341, 2010; actives 0.52% (n = 330,000); P00811; AmpC nitrocefin hydrolysis, absorbance 480 nm, 0.0001% Triton; Potency, µM (doses to about 57.1 µM), hits mostly inhibitors; further: nearly all actives have a fitted effect of over 20% in size
Target sequence (P00811 whole entry, looked up): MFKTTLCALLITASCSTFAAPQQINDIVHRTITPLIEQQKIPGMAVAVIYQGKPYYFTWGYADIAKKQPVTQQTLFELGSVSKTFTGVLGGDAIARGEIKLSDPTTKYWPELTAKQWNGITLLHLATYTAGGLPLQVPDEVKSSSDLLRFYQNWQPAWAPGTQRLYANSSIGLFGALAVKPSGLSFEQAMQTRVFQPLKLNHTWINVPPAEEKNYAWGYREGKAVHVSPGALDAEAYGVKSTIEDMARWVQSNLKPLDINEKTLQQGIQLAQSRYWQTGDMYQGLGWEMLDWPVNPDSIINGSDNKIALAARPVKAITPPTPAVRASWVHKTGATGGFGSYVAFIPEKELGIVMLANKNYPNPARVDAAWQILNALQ
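20 mM phosphate pH 7.0 + 0.01% (detergent screen) or 0.0001% Triton X-100; 5.3 nM AmpC reagent; cpd preinc 15 min RT; nitrocefin (800 uM stock) to start; A480 q20 s × 4 min; Activity was normalised to no-enzyme and no-compound control wells.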
FBPA Giardia inh = qHTS Assay for Inhibitors of Fructose-1,6-bisphosphate Aldolase from Giardia Lamblia | Potency, µM (top dose mostly 59.6 µM), usual class: inhibitors | A8B2U2 | purified Giardia FBPA | actives 0.71% (n = 290,000); further: nearly all actives have a fitted effect of over 55% in size
Target sequence (A8B2U2 whole entry, looked up): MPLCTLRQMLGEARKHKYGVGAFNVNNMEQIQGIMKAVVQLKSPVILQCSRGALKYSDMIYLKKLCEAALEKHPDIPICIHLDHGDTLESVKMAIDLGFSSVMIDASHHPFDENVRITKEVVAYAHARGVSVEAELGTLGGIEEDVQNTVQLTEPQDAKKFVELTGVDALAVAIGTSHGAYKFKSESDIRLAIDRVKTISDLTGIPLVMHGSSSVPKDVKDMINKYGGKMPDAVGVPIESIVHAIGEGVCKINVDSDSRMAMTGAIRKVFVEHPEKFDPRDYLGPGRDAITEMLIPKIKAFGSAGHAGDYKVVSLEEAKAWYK
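40 nM FBPA preincubated 10 min at RT with compound (up to 57.5 uM final), then substrate plus GAPDH/TPI/NAD/arsenate coupling and diaphorase/resazurin added. Fluorescence read after 20 min at RT, 525/598 nm.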
Sm TGR inh = qHTS Assay for the Inhibitors of Schistosoma Mansoni Peroxiredoxins. Schistosoma mansoni thioredoxin glutathione reductase (TGR), Q962Y6. actives 3% (n = 360,000). purified TGR, DTNB reduction, TNB absorbance 405 nm. Potency, µM (top dose mostly 114 µM), hits mostly inhibitors; further: nearly all actives have a fitted effect of over 60% in size
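Kinetic colorimetric format: TGR-catalysed, NADPH-driven DTNB reduction monitored via TNB absorbance. Enzyme dispensed at 20 nM; compound exposure 15 min at room temperature before reaction start.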
AmpC detergent = qHTS Inhibitors of AmpC Beta-Lactamase (assay with detergent); P00811; AmpC hydrolysis of nitrocefin, absorbance 480 nm, 0.01% Triton; Potency, µM (highest dose often 114 µM), hits mostly inhibitors; actives 0.041% (n = 370,000); AID 485294, 2010; further: nearly all actives have a fitted effect of over 25% in size
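20 mM phosphate pH 7.0 + 0.01% (detergent screen) or 0.0001% Triton X-100; 5.3 nM AmpC reagent; cpd preinc 15 min RT; nitrocefin (800 uM stock) to start; A480 q20 s × 4 min; Activity was normalised to no-enzyme and no-compound control wells.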
A number is an active result. Shown are actives, neighbours in structure and some others; about 3.6% of the full set was active somewhere. The call rests on the fitted dose curve; in most records, active means well fitted curve in the direction sought with a large enough effect; inconclusive means small, poorly fitted or top-dose-only effect, or another doubt; inactive means no such curve, though single readings can be large; an effect the other way counts as inactive or inconclusive.

`COc1cccc(CS(=O)(=O)c2nnnn2-c2ccccc2)c1` gave FBPA Giardia inh inactive.
Cc1n[nH]c(=S)c2nn(-c3cccc(Cl)c3)c(C)c12 was read as AmpC inh no detg inactive, FBPA Giardia inh inactive, Sm TGR inh 79.4µM and AmpC detergent inactive.
`N#C/C(=C\c1ccc(Sc2ccc(Cl)cc2)o1)c1nc2ccccc2[nH]1` gave AmpC inh no detg 28.2µM, FBPA Giardia inh inactive, Sm TGR inh inactive and AmpC detergent inactive.
Screening CC(=O)Cn1cnc2c(sc3nc(C)cc(C)c32)c1=O returned AmpC inh no detg inactive, FBPA Giardia inh inactive, Sm TGR inh inactive and AmpC detergent inactive.
For O=C(C1=C(O)C(=O)N(CCN2CCOCC2)C1c1ccc(F)cc1)c1cc2ccccc2o1 (configuration not stated) the results were AmpC inh no detg inactive, Sm TGR inh 28µM and AmpC detergent inactive.
`CCOC(=O)c1ccc(-n2c(CN3CCN(CC)CC3)nc3ccc([N+](=O)[O-])cc3c2=O)cc1` gave AmpC inh no detg inactive, FBPA Giardia inh inactive, Sm TGR inh inactive and AmpC detergent inactive.
For CCC1CCC(C(=O)NNC(=O)c2cc(-c3ccco3)[nH]n2)CC1 (configuration not stated) the results were AmpC inh no detg inactive, FBPA Giardia inh inactive, Sm TGR inh 22µM and AmpC detergent inactive.
`COc1ccc(CCNC(=O)Cc2c(C)c3cc(OC)c(OC)cc3oc2=O)cc1` gave Sm TGR inh inactive and AmpC detergent inactive.
CCOc1ccc2[nH]c(=O)c(C(c3nnnn3Cc3ccco3)N3CCC(C)CC3)cc2c1 (configuration not stated) was read as AmpC inh no detg inactive, FBPA Giardia inh inconclusive, Sm TGR inh 45µM and AmpC detergent inactive.
`O=Cc1ccc(-c2ccc(F)cc2)o1` gave AmpC inh no detg inactive, FBPA Giardia inh inactive, Sm TGR inh inactive and AmpC detergent inactive.
`COC(=O)COc1ccc(S(=O)(=O)NCCC2=CCCCC2)cc1` gave AmpC inh no detg 0.141µM, FBPA Giardia inh inactive, Sm TGR inh inactive and AmpC detergent inactive.
CC1CN(C2CCN(S(=O)(=O)c3ccccc3)CC2)CC(C)O1 (configuration not stated) was read as AmpC inh no detg inactive, FBPA Giardia inh inactive, Sm TGR inh inactive and AmpC detergent inconclusive.
For Cc1c(O)ccc(C(=O)CN2CCN(c3ccccc3)CC2)c1O the results were AmpC inh no detg inactive, FBPA Giardia inh inactive, Sm TGR inh 22.4µM and AmpC detergent inconclusive.
`CCOc1ccc(C2C(C(=O)OC)=C(C)NC3=C2C(=O)c2ccccc23)cc1OC` (configuration not stated) gave Sm TGR inh inactive and AmpC detergent inactive.
COc1cc(OC)c(NC(=O)C2CCN(S(=O)(=O)c3ccc4c(c3)oc(=O)n4C)CC2)cc1Cl was read as Sm TGR inh inactive and AmpC detergent inactive.
`CCCSc1oc(-c2ccco2)nc1S(=O)(=O)c1ccccc1` gave AmpC inh no detg inactive, FBPA Giardia inh inconclusive, Sm TGR inh 56.2µM and AmpC detergent inactive.
For Cc1ccccc1C(=O)NC(=S)NCCC1=CCCCC1 the results were AmpC inh no detg inactive, FBPA Giardia inh inactive, Sm TGR inh 5µM and AmpC detergent inactive.
Cc1ccc(C)c2[nH]c(=O)c(C(c3nnnn3Cc3ccco3)N3CCc4ccccc4C3)cc12 (configuration not stated) was read as AmpC inh no detg inactive, FBPA Giardia inh inconclusive, Sm TGR inh 14µM and AmpC detergent inactive.
Cc1cccc(C(=O)N2CCCC(N3CCN(c4cccc(Cl)c4)CC3)C2)n1 (configuration not stated) was read as AmpC inh no detg inactive, Sm TGR inh inactive and AmpC detergent inactive.
Screening COCCn1c(C)cc(C(=O)COC(=O)c2ccc([N+](=O)[O-])o2)c1C returned AmpC inh no detg inactive, FBPA Giardia inh inactive, Sm TGR inh 35.5µM and AmpC detergent inactive.
Screening CCc1ccccc1NC(=O)Cc1c(C(=O)O)[nH]c2ccc(Cl)cc12 returned Sm TGR inh inactive and AmpC detergent inactive.
Screening CCNC(=S)N1CCC(C(=O)c2ccc(Cl)cc2)CC1 returned AmpC inh no detg inactive, FBPA Giardia inh inactive, Sm TGR inh inactive and AmpC detergent inconclusive.
For COCC1CCCN(C(=O)c2ccc3oc(CCCc4ccccc4)nc3c2)C1 (configuration not stated) the results were AmpC inh no detg inactive, Sm TGR inh 28.2µM and AmpC detergent inactive.
For O=C(O)/C(=C\c1ccc(-c2ccc(F)cc2)o1)c1ccccc1 the results were AmpC inh no detg inactive, FBPA Giardia inh inactive, Sm TGR inh 17.8µM and AmpC detergent inactive.
For Cc1ccc2c(Cl)cc(Cl)c(OCC(=O)N3CCCC3)c2n1 the results were AmpC inh no detg inactive, FBPA Giardia inh inactive, Sm TGR inh 39.8µM and AmpC detergent inactive.
`O=C(CSc1ccccc1)NCCCc1ccccc1` gave AmpC inh no detg inactive, FBPA Giardia inh inactive, Sm TGR inh inactive and AmpC detergent inconclusive.
For CC(C)(Oc1ccc(Cl)cc1)C(=O)NNC(=O)c1ccc(Br)o1 the results were AmpC inh no detg inactive, Sm TGR inh inactive and AmpC detergent inactive.
Screening COc1cc2c(cc1OC)C(c1ccccc1)N(C(=O)CCl)CC2 (configuration not stated) returned AmpC inh no detg inactive, FBPA Giardia inh inactive, Sm TGR inh 4µM and AmpC detergent inactive.
Screening COc1ccc(-n2c(Cc3cccn3C)nnc2SCC(=O)N2CCCC2)cc1 returned AmpC inh no detg inactive, FBPA Giardia inh inactive, Sm TGR inh inactive and AmpC detergent inconclusive.
For CC(C)CC(=O)N1CCN(Cc2ccc(Br)cc2)CC1 the results were AmpC inh no detg inactive, FBPA Giardia inh inconclusive, Sm TGR inh inactive and AmpC detergent inactive.
`Cc1cc(C)c(OCCOCCn2c(-c3ccc(Cl)cc3)nc3ccccc3c2=O)c(C)c1` gave Sm TGR inh inactive and AmpC detergent inactive.
`CCOc1c(Cl)cc(C(=O)N(Cc2ccc(N(C)C)cc2)Cc2ccco2)cc1Cl` gave Sm TGR inh inactive and AmpC detergent inactive.
CCOC(=O)[C@H]1[C@H]2COc3cc(OC)ccc3[C@@H]2N2C(=O)CN(Cc3ccco3)C(=O)[C@@]12C was read as AmpC inh no detg inactive, Sm TGR inh 18µM and AmpC detergent inactive.
Cc1ccc(S(=O)(=O)C(CNC(=O)c2c(F)cccc2F)c2ccco2)cc1 (configuration not stated) was read as Sm TGR inh inactive and AmpC detergent inactive.
Cc1cc(O)c(-c2cc(O)c(C)cc2O)cc1O was read as AmpC inh no detg inactive, FBPA Giardia inh 16µM, Sm TGR inh 1.3µM and AmpC detergent inconclusive.
Screening CCOC(=O)N/N=C(C)/C=C/c1ccccc1 returned AmpC inh no detg inactive, FBPA Giardia inh inactive, Sm TGR inh inactive and AmpC detergent inactive.
Screening Cc1cc(N2CCCC2)ccc1NC(=O)COc1ccccc1 returned AmpC inh no detg inactive, Sm TGR inh 17.8µM and AmpC detergent inconclusive.
